Platelet DG rel – modulates dense granule release in human platelets | human platelet-rich plasma, SFLLRN dense granule ATP release, luminescence | inhibition, %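 (compounds screened at 7.5 µM in platelet-rich plasma)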 | 0.22% of 300,000 active;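 active means mean replicate score, as percent of positive control, at or above 50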
HSF-1 act – increases HSF-1 driven luciferase reporter signal; 1.7% of 300,000 active; AID 504408; NIH3T3-HGL HSF-1 luciferase reporter, MG132, 8 h; 100% = twice DMSO control signal; activation, % at 9 µM;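 active means mean replicate activation of at least 50% with a set share of replicates each reaching 50%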;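 further: 0% = median of the neutral control wells and 100% = twice that signal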
HSF1 inh – HSF1 inhibition; NIH3T3-HGL HSE-luciferase, MG132-induced, luminescence 8 h; stronger effect = lower value; activity change, negative = inhibition, % at 7.5 µM (by protocol); 0.77% of 300,000 active; AID 2098;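 active means more than half of replicate wells show activity change below -50%, luminescence cut by over half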;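 further: luciferase reports HSF-1 transcriptional activity via heat shock element; 0% = median of DMSO wells and -100% = zero luminescence signal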
dFosB activator – mouse delta FosB homodimer activation | 0.99% of 340,000 active | P13346 | activation, % at 25 µM | purified delta FosB, TAMRA-CDK5 oligo fluorescence polarization; percent of positive-control signal above neutral wells;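 active means mean activation above about 17%, with every replicate also reaching it, limit read from the data, passing the limit was not always enough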
Target sequence (P13346 whole entry, looked up): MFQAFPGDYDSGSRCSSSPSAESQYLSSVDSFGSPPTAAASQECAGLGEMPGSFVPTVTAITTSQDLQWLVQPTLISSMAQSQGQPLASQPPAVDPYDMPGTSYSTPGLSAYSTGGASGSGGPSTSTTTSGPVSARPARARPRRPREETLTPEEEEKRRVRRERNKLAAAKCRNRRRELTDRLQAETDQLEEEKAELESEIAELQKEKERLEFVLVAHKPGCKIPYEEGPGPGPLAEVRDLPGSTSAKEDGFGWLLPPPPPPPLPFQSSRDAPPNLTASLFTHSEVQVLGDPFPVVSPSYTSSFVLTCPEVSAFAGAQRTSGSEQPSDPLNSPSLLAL
HSP90 inh – blocks HSP90-mediated luciferase refolding in reticulocyte lysate | 0.91% of 290,000 active | inhibition, % at 5.6 µM | Rabbit reticulocyte lysate, luciferase refolding luminescence, 3 h;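 active means inhibition above the screen-wide mean plus 3 SD, computed separately per campaign, cut at about 16% in these data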;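 further: 0% = DMSO wells and 100% = 60 µM geldanamycin wells; inhibitors lower the luminescence because luciferase stays unfolded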
MPTP block – blocks calcium-induced mitochondrial swelling | isolated mouse mitochondria, Ca2+ swelling absorbance, 30 min | inhibition, % at 10 µM | 1.4% of 360,000 active | AID 602449;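 active means inhibition of 50% or more, scaled per plate between neutral and stimulator controls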;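 further: 0% = DMSO wells given calcium and 100% = 1 mM EGTA wells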
* = called active by the depositor; ? = inconclusive; nt = no result given. Sampled rows, rich in hits. Any-hit rate of the full collection: about 4.9%.

SMILES | Platelet DG rel | HSF-1 act | HSF1 inh | dFosB activator | HSP90 inh | MPTP block
NC(=O)c1c(NC(=O)c2ccc([N+](=O)[O-])o2)sc2c1CCCC2 | -1.7 | 116.5* | 63.9 | -6.5 | 2.2 | -0.9
O=C(c1cc(COc2ccc(F)cc2Cl)on1)N1CCCC(OCc2cccnc2)C1 (stereo not given) | 2.2 | 18.5 | 20.1 | -12.5 | -1.8 | 4.8
COc1ccc(C(=O)Nc2cc(-c3ccccc3)nn2-c2ccccc2F)cc1 | nt | nt | nt | 2.9 | nt | 1.7
CC(C)(C)c1ccc(C2C(C(=O)c3ccco3)=C(O)C(=O)N2CC2CCCO2)cc1 (stereo not given) | -2.3 | 32.2 | 4.6 | -8.4 | 0.3 | 7.9
CC(C)c1ccc2oc(=O)cc(CN3CCCCC3)c2c1 | 1.0 | -62.1 | -54.3* | -9.7 | 0.5 | 4.2
O=C(CCCn1ncn2c(cc3occc32)c1=O)NCc1ccccc1F | -7.1 | 3.2 | -3.4 | -0.1 | -7.8 | -1.3
CCOc1ccc(NC(=O)CSc2nccn(-c3ccc4c(c3)OCCO4)c2=O)cc1 | -4.7 | -1.4 | -7.0 | 2.2 | nt | -1.6
O=C1C[C@H](NC(=O)OCc2ccccc2)CO1 | nt | nt | nt | ? | nt | 0.3
CN(C)c1ccc(N/C=C/C(=O)c2ccccc2)cc1 | 88.4* | 22.3 | 10.0 | 2.0 | 3.1 | 1.0
NC(=O)c1ccccc1NC(=O)Nc1cccc(Cl)c1Cl | -5.3 | 76.8* | 45.7 | -7.3 | 0.2 | -0.6
CC[C@H](C)NC(=O)c1ccc(Cn2c(=S)[nH]c3c([nH]c4ccc(OC)cc43)c2=O)cc1 | -2.3 | -57.9 | -57.6* | -14.2 | -1.9 | 4.6
CCn1c(Cn2nnc(-c3ccccc3)n2)nnc1SCC(=O)Nc1cccc(C)c1C | -5.5 | 76.5* | 49.1 | -11.4 | 5.2 | -0.4
Cc1cc(C(=O)NCc2ccc(Cl)cc2)n(-c2ccccc2)n1 | 2.6 | -77.3 | -68.2* | -7.3 | 1.6 | 2.6
COc1ccc(-n2nnnc2S(=O)(=O)Cc2ccc(C(=O)O)cc2)cc1 | 2.7 | 94.5* | 90.4 | 4.4 | 5.1 | 3.2
CCN(CC)S(=O)(=O)c1cc(NC(=O)Cn2ncc(Cl)c(Cl)c2=O)ccc1C | -0.7 | 120.5* | 81.2 | -22.2 | 5.1 | 5.5
O=c1o[nH]c(-c2ccccc2)c1-c1ccccc1 | -0.5 | -67.5 | -59.8* | nt | nt | 3.2
CCCOc1ccc2c(c1)C(=NN=C(N)N)c1cc(OCCC)ccc1-2 | 7.1 | 15.2 | 5.0 | 34.6* | 0.4 | 3.0
CC(Sc1nnc2ccccn12)C(=O)Nc1ccc(Cl)cn1 (stereo not given) | 11.2 | 10.5 | 4.3 | 1.3 | -1.1 | -1.3
CC1Cc2ccccc2N1C(=O)CSc1ncccc1C(=O)O (stereo not given) | -3.4 | -81.4 | -77.6* | 0.8 | -2.4 | 2.4
O=C(NC(=S)NCc1cccnc1)c1cc2ccccc2o1 | -2.9 | 20.6 | 5.5 | -5.2 | -2.5 | -1.1
CC(C)(CO)NC(=O)c1ccc2nc(Cc3cccc(Cl)c3)oc2c1 | -3.7 | 18.5 | 2.5 | 2.0 | -6.7 | 0.4
COc1ccc(NC(=O)C2CCN(S(=O)(=O)c3cccc4cccnc34)CC2)cc1 | 2.1 | -2.0 | -1.6 | -4.4 | -0.6 | -1.8
CCCC(=O)Nc1cnc(NC(=O)c2cccc(F)c2)cc1C | 19.9 | 5.7 | 5.6 | -0.9 | 16.7* | -5.8
O=C(CCn1c(=O)oc2ccccc21)Nc1ccccc1 | -1.5 | 100.8* | 45.8 | -5.1 | -1.9 | -0.7
COc1ccccc1C(=O)NCCCNC(=O)c1ccccn1 | 4.6 | 79.4* | 31.1 | -4.0 | 2.7 | 0.6
SMILES | Platelet DG rel | HSF-1 act | HSF1 inh | dFosB activator | HSP90 inh | MPTP block
CC(C)C[C@H]1CNC(=S)N1C[C@H]1CCCN1C[C@H](Cc1ccccc1)N1C[C@H](CC(C)C)N(CCc2ccccc2)C1=S | nt | nt | nt | nt | nt | 3.7
Nc1nnnn1CC(=O)N/N=C/c1cccs1 | -0.9 | 21.0 | 1.7 | -6.2 | -3.7 | 2.6
O=C(COc1ccc(F)cc1Br)N1CCc2ccccc21 | 4.3 | 80.0* | 23.3 | -9.9 | 0.4 | 3.7
CCCC1CCc2c(sc(NC(=O)c3cccs3)c2C(N)=O)C1 (stereo not given) | 3.5 | 61.2* | 31.0 | 1.7 | 1.9 | 0.8
CCOC(=O)c1ccc(N2C(=O)CC(N3CCC(Nc4ccc(F)cc4)CC3)C2=O)cc1 (stereo not given) | -3.4 | 57.9* | 22.7 | -3.3 | 6.8 | -2.2
O=C(/C=C/Sc1ccccc1)c1ccccc1 | 10.1 | 117.1* | 79.9 | -10.1 | -0.3 | 0.5
O=C(Nc1ccc(N2CCOCC2)c(Cl)c1)c1cc2ccccc2o1 | -5.1 | 55.2* | 31.1 | -2.9 | -3.6 | -4.4
O=c1[nH]cc(CN2CCOCC2)c(=O)[nH]1 | nt | nt | nt | -3.9 | nt | -1.3
CC1SC(c2ccc(Cl)cc2)NC1=O (stereo not given) | -9.3 | 67.5* | 24.1 | -1.4 | -2.7 | 1.0
COc1cc(OC)cc(C(=O)N(CCCN2C(=O)c3cccc4cccc(c34)C2=O)c2cccc(OC)c2)c1 | 4.1 | 59.4* | 37.0 | -3.0 | -0.9 | 3.4
c1cncc(Nc2c3ccccc3nc3ccccc23)c1 | 2.4 | 1.7 | -7.8 | 30.1* | 3.5 | 0.2
Cc1ccc(-c2noc(/C=C/c3ccccc3)n2)cc1 | 15.4 | 69.4* | 35.3 | 2.8 | -2.2 | 4.3
Clc1ccc(OCc2nc(-c3ccccn3)no2)c(Br)c1 | 4.6 | 42.3 | 17.7 | -12.8 | 7.2 | 0.2
Cc1ccc(-c2nc(N/N=C/c3cccnc3)c3ccccc3n2)cc1 | 63.8* | 24.3 | 27.1 | -48.3 | -0.2 | 0.7
COCCn1c(SCc2ccc(C(=O)OC)o2)nc2ccccc2c1=O | nt | nt | nt | -3.9 | 1.5 | 2.8
COC(=O)[C@@]12C[C@@H](CC(=O)NCCCN3CCCC3=O)C(=O)N(Cc3ccco3)C1=CCC(C)(C)C2 | nt | nt | nt | nt | nt | 1.7
COc1ccc2nc(SCc3ccccc3C)nc(C)c2c1 | -1.4 | 54.9* | 24.3 | 8.1 | -0.6 | 2.1
Cc1ccc(C)c(S(=O)(=O)N2CCCOC2CNC(=O)C(=O)NCc2ccccn2)c1 (stereo not given) | -13.2 | -1.2 | 1.5 | -6.6 | -3.6 | 0.6
CN1CCN(c2ncnc3c2ncn3[C@H]2CN(Cc3ccc(-c4ccccc4)cc3)C[C@@H](CO)O2)CC1 | nt | nt | nt | nt | nt | -0.3
COc1ccc(NC(=O)Cn2nnc(C(=O)NCc3ccc4c(c3)OCO4)c2N)cc1 | 2.3 | 7.1 | 4.9 | 6.8 | -3.9 | 0.8
Cc1ccc(S(=O)(=O)N2CCCCC2)cc1NC(=O)c1ccc(Cl)nc1 | nt | nt | nt | -4.1 | nt | -1.0
COc1cccc(CNC(=O)[C@@H]2CCCN2C(=O)[C@H]2CCCCN2C(=O)OC(C)(C)C)c1 | nt | nt | nt | nt | nt | 0.4
Cc1ccc(S(=O)(=O)NC(=O)C2(C)CCN2C(=O)C2CC2)cc1 (stereo not given) | nt | nt | nt | nt | nt | -2.1
Cc1ccc(N=c2c([N+](=O)[O-])nn(-c3ccc4c(c3)OCCO4)n2O)cc1F | 3.1 | -83.9 | -79.2* | 2.3 | 2.5 | 1.9
Clc1nc2ccccc2cc1/C=N/Nc1nc2ccccc2[nH]1 | 48.1 | 17.6 | -3.8 | 17.8* | 3.9 | 15.6
O=C(NC1CCCC1)C1CCN(C(=O)c2ccc(Cl)cc2)CC1 | -12.8 | 54.0* | 15.6 | -4.0 | 7.0 | -0.3
